# Source: article PMC7862700, “An all-to-all approach to the identification of sequence-specific readers for epigenetic DNA modifications on cytosine”
# Tests used:
# Assay in all cases: DAPPL (digital affinity profiling via proximity ligation, sequencing); 10 mM Tris-HCl pH 7.5, 50 mM NaCl, 1 mM DTT, 4% glycerol, room temperature, 30 min; GST-TFs on glutathione beads, 16-mer random dsDNA library, 0.1% formaldehyde crosslink after washing; high values mean tight binding
# FLI1 = target: T1, FLI1 (Homo sapiens, UniProt Q01543 1-452); conditions: protein: recombinant; tags: N-terminal GST; dsDNA, one strand shown
# T1 sequence: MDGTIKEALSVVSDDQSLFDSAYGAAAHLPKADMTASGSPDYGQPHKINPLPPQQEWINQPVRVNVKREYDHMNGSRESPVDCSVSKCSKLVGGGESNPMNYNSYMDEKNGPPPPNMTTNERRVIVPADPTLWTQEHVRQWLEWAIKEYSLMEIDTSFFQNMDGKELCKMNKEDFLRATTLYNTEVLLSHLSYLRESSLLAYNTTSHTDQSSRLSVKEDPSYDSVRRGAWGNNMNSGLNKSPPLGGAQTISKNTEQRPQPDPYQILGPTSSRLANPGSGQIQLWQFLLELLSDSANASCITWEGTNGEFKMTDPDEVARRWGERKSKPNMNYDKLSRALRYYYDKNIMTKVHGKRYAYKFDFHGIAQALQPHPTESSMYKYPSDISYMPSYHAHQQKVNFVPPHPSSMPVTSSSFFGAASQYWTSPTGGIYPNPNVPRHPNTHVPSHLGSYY
# Method in brief: (§1)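 Pools of DNA-barcoded human transcription factors, expressed in yeast as GST fusions on glutathione beads and combined with a tag-only sample, were incubated with 200 nmole of a 16-mer random double-stranded DNA library. Incubation took 30 min at room temperature in Tris/NaCl/DTT/glycerol buffer and was followed by washing, 0.1% formaldehyde crosslinking, proximity ligation (BsaI/T4 ligase, 1 h, 37 °C), PCR amplification and sequencing on an Illumina NextSeq500. Binding signal is the ratio of a hexamer's read frequency for a factor to its frequency for the tag-only sample.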
# ELK1 = target: T2, ELK1 (Homo sapiens, UniProt P19419 1-428); conditions: protein: recombinant; tags: N-terminal GST; dsDNA, one strand shown
# T2 sequence: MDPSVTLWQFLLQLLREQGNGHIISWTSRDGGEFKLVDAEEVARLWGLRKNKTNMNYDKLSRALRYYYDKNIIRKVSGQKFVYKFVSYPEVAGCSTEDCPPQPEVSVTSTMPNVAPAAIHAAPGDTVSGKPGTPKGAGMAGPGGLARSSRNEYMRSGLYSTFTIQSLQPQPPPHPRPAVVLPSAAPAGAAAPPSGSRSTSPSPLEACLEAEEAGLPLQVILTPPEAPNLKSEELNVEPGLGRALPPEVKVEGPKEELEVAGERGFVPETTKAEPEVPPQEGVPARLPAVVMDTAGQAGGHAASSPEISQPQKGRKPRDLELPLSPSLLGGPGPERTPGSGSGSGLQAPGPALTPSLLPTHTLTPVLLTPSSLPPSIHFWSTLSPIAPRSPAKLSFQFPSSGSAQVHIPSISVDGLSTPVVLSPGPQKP
# Method in brief: as §1
# GABPA = target: T3, GABPA (Homo sapiens, UniProt Q06546 1-454); conditions: protein: recombinant; tags: N-terminal GST; dsDNA, one strand shown
# T3 sequence: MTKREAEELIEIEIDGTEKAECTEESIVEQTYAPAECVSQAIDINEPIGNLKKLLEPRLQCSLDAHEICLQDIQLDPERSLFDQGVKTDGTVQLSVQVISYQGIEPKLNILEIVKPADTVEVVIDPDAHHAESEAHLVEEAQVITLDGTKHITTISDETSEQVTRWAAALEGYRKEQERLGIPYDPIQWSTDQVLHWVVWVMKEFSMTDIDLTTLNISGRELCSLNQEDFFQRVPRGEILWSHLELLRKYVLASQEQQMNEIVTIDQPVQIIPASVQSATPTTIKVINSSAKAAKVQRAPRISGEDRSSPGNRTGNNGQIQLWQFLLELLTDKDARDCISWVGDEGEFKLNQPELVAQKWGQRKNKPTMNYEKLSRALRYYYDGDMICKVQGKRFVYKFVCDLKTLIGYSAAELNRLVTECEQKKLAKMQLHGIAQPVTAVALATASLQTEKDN
# Method in brief: as §1
# ERG = target: T4, ERG (Homo sapiens, UniProt P11308 1-479); conditions: protein: recombinant; tags: N-terminal GST; dsDNA, one strand shown
# T4 sequence: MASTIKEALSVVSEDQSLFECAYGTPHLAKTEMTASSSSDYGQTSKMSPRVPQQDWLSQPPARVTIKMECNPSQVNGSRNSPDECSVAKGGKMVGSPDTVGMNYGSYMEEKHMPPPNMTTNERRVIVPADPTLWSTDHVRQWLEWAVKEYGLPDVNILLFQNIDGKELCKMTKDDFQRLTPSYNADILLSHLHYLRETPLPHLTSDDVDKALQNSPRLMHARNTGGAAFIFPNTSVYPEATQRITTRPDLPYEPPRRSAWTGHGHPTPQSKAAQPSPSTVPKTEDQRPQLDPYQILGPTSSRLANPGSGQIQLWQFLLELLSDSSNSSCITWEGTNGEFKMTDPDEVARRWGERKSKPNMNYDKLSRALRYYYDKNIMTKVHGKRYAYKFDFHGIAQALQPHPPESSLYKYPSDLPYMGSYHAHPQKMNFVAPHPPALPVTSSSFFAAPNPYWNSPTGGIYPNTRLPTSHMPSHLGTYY
# Method in brief: as §1
# ELF1 = ELF1 (Homo sapiens, UniProt P32519 1-619); conditions: protein: recombinant; tags: N-terminal GST; dsDNA, one strand shown
# ELF1, sequence (P32519 whole entry): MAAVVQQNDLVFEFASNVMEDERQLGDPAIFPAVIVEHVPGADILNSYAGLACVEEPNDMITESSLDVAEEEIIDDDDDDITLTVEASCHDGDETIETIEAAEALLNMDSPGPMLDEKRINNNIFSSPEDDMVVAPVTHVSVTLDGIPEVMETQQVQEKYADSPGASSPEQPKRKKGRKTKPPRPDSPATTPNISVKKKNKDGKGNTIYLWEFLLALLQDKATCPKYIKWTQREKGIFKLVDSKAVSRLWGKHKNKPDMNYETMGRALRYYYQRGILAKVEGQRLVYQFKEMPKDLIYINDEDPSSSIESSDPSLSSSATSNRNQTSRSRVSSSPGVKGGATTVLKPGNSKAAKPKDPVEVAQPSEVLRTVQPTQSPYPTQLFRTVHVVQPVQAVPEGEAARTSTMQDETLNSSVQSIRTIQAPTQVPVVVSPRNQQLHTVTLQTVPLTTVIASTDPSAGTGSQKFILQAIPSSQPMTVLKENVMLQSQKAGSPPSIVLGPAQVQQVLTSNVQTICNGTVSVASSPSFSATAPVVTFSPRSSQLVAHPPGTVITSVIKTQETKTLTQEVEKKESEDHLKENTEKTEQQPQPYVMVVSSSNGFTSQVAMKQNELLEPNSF
# Method in brief: as §1
# EHF = target: T5, EHF (Homo sapiens, UniProt Q9NZC4 1-300); conditions: protein: recombinant; tags: N-terminal GST; dsDNA, one strand shown
# T5 sequence: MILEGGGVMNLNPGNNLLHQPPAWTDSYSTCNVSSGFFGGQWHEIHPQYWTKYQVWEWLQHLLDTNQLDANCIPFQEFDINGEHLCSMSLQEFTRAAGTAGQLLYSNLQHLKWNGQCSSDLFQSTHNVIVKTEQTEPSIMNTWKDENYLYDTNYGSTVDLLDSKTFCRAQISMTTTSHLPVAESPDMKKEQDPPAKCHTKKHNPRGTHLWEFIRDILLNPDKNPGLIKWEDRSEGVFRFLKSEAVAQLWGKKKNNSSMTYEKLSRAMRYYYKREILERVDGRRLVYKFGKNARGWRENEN
# Method in brief: as §1
# SPI1 = SPI1 (Homo sapiens, UniProt P17947 1-270); conditions: protein: recombinant; tags: N-terminal GST; dsDNA, one strand shown
# Method in brief: as §1
# SPIB = SPIB (Homo sapiens, UniProt Q01892 1-262); conditions: protein: recombinant; tags: N-terminal GST; dsDNA, one strand shown
# SPIB, sequence (Q01892 whole entry): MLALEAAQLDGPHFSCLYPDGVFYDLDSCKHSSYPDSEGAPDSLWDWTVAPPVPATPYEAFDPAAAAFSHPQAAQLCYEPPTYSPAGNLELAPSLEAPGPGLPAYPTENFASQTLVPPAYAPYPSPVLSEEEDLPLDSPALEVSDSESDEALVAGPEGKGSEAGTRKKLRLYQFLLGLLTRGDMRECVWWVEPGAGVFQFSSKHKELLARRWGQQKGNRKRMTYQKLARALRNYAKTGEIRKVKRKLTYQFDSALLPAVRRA
# Method in brief: as §1
# ELK3 = target: T6, ELK3 (Homo sapiens, UniProt P41970 1-407); conditions: protein: recombinant; tags: N-terminal GST; dsDNA, one strand shown
# T6 sequence: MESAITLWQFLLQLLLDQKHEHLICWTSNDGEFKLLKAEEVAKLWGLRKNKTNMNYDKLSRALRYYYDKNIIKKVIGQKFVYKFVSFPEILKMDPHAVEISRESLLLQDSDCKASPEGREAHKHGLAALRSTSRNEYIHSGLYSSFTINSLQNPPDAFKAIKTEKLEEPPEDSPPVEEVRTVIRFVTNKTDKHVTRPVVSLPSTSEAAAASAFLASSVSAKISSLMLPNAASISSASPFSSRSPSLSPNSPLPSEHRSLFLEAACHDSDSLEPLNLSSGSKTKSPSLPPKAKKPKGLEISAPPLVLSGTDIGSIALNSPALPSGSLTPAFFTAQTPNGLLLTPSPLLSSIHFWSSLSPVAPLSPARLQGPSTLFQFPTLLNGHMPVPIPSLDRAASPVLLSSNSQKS
# Method in brief: as §1
# FEV = target: T7, FEV (Homo sapiens, UniProt Q99581 1-238); conditions: protein: recombinant; tags: N-terminal GST; dsDNA, one strand shown
# T7 sequence: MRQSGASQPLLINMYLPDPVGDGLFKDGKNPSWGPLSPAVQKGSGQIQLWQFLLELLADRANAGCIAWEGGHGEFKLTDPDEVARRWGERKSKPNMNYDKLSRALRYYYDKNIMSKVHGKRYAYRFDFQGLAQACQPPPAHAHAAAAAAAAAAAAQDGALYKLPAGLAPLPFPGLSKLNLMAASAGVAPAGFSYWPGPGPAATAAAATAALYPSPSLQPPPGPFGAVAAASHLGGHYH
# Method in brief: as §1
# ETV5 = ETV5 (Homo sapiens, UniProt P41161 1-510); conditions: protein: recombinant; tags: N-terminal GST; dsDNA, one strand shown
# ETV5, sequence (P41161 whole entry): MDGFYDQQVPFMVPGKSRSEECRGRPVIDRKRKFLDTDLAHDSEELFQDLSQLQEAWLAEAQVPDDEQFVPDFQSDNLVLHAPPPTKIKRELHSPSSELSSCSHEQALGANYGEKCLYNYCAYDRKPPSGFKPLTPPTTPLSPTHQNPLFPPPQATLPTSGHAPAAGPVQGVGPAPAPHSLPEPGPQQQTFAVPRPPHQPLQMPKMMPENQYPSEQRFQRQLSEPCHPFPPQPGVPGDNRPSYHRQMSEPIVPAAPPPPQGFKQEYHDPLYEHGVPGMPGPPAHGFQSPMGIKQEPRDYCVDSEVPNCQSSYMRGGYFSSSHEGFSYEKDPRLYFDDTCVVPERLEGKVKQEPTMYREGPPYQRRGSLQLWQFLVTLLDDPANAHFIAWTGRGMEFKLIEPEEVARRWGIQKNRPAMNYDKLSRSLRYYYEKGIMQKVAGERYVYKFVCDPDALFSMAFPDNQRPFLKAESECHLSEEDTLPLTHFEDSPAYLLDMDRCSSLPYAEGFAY
# Method in brief: as §1
# HSF1 = HSF1 (Homo sapiens, UniProt Q00613 1-529); conditions: protein: recombinant; tags: N-terminal GST; chain copies: 3; dsDNA, one strand shown
# HSF1, sequence (Q00613 whole entry): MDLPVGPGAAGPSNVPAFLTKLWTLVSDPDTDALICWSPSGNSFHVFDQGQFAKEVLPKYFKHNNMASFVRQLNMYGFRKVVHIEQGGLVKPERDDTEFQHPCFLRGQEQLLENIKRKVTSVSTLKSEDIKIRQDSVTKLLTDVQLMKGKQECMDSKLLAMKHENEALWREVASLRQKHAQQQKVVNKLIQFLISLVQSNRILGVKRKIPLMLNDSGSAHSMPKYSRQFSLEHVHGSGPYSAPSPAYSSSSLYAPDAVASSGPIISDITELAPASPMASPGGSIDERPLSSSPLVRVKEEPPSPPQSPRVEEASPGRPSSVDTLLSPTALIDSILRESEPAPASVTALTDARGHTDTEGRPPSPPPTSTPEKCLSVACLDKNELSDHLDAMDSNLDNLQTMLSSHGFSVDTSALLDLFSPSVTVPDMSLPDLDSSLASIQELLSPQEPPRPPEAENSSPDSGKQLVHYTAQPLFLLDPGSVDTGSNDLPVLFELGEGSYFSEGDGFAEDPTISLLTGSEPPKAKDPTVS
# Method in brief: as §1
# SPIC = target: T8, SPIC (Homo sapiens, UniProt Q8N5J4 1-248); conditions: protein: recombinant; tags: N-terminal GST; dsDNA, one strand shown
# T8 sequence: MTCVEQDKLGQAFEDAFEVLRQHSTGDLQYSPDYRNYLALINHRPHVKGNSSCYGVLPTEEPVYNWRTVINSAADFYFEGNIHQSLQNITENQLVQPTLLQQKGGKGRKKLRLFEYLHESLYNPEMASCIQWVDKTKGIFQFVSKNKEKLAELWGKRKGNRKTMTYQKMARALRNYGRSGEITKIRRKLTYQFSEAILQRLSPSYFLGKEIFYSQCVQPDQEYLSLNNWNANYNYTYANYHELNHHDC
# Method in brief: as §1
# ELF4 = ELF4 (Homo sapiens, UniProt Q99607 1-663); conditions: protein: recombinant; tags: N-terminal GST; dsDNA, one strand shown
# ELF4, sequence (Q99607 whole entry): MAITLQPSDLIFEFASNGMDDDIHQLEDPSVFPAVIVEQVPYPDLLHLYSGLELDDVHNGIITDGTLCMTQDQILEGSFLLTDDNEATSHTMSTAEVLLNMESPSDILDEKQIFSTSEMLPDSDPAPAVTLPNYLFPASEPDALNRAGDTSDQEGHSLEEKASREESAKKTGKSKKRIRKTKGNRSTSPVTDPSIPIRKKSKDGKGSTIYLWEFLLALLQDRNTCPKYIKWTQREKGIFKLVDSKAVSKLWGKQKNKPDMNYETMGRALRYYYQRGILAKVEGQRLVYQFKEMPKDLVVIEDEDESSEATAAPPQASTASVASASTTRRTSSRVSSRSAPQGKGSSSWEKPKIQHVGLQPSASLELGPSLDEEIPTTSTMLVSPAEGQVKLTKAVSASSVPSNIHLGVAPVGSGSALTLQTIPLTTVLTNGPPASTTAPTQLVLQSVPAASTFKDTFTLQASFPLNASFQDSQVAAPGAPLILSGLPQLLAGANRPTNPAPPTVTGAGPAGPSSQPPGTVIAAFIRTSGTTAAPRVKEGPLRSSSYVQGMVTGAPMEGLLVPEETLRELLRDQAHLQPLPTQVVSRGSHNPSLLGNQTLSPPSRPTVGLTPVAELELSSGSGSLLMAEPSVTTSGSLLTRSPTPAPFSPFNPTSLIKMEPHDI
# Method in brief: as §1
# ELK4 = target: T9, ELK4 (Homo sapiens, UniProt P28324-2 1-405); conditions: protein: recombinant; tags: N-terminal GST; dsDNA, one strand shown
# T9 sequence: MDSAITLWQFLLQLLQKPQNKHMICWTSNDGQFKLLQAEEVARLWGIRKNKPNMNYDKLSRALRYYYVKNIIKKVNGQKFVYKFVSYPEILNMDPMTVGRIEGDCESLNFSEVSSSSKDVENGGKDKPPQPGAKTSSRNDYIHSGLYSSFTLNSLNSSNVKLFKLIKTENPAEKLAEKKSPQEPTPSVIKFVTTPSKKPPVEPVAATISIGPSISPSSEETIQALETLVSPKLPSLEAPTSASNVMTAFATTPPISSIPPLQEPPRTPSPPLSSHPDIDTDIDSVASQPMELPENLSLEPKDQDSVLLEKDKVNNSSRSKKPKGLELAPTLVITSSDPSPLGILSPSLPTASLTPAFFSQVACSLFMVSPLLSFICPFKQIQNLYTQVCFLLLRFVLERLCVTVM
# Method in brief: as §1
# ETV2 = target: T10, ETV2 (Homo sapiens, UniProt O00321 1-342); conditions: protein: recombinant; tags: N-terminal GST; dsDNA, one strand shown
# T10 sequence: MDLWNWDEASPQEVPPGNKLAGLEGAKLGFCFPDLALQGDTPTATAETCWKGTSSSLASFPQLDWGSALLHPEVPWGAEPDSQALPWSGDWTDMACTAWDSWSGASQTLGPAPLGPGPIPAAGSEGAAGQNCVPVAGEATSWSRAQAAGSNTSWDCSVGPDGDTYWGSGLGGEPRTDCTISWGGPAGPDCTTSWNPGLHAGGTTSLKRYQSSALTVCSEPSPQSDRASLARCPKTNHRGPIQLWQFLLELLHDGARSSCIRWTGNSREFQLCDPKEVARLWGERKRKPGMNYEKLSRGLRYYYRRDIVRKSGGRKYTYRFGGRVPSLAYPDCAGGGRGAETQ
# Method in brief: as §1
# ELF3 = target: T11, ELF3 (Homo sapiens, UniProt P78545 1-371); conditions: protein: recombinant; tags: N-terminal GST; dsDNA, one strand shown
# T11 sequence: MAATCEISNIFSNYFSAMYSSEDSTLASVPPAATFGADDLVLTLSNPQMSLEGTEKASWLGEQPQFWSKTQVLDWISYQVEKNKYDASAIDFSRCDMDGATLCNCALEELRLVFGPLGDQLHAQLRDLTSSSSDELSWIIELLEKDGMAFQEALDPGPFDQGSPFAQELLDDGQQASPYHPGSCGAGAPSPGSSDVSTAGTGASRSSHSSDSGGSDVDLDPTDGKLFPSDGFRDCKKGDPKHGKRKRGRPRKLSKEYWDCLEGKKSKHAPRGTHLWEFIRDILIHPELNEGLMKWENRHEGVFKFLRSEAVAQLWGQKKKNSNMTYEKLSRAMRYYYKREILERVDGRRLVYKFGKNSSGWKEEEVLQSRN
# Method in brief: as §1
# CRX = CRX (Homo sapiens, UniProt O43186 1-299); conditions: protein: recombinant; tags: N-terminal GST; dsDNA, one strand shown
# CRX, sequence (O43186 whole entry): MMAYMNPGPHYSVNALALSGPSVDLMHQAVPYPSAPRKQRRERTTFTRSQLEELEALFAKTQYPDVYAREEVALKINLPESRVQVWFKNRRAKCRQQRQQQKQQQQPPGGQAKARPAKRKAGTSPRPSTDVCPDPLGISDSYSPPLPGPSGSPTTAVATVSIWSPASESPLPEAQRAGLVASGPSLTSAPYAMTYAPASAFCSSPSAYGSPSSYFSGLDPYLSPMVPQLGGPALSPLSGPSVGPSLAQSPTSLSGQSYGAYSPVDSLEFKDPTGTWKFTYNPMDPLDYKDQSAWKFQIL
# Method in brief: as §1
# ETV1 = ETV1 (Homo sapiens, UniProt P50549 1-477); conditions: protein: recombinant; tags: N-terminal GST; dsDNA, one strand shown
# ETV1, sequence (P50549 whole entry): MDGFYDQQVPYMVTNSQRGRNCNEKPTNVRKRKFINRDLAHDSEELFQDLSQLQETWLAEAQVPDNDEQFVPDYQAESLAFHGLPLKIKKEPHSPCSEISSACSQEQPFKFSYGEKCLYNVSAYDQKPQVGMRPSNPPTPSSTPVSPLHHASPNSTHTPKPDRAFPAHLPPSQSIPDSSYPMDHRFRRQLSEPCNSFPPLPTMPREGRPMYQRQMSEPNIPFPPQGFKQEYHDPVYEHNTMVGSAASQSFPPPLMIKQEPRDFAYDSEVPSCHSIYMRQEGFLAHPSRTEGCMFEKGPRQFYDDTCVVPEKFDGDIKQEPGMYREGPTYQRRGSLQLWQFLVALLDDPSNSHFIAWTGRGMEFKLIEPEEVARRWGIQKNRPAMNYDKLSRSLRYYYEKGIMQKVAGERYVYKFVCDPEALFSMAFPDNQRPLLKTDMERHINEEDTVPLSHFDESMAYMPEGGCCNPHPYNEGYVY
# Method in brief: as §1
sequence,measurement,setting,value
AAGGAT,binding signal,FLI1,"1.14 fold enrichment (6-mer frequency, TF over GST control)"
same,binding signal,ELK1,"1.19 fold enrichment (6-mer frequency, TF over GST control)"
same,binding signal,GABPA,"1.12 fold enrichment (6-mer frequency, TF over GST control)"
same,binding signal,ERG,"1.17 fold enrichment (6-mer frequency, TF over GST control)"
same,binding signal,ELF1,"1.22 fold enrichment (6-mer frequency, TF over GST control)"
same,binding signal,EHF,"1.25 fold enrichment (6-mer frequency, TF over GST control)"
same,binding signal,SPI1,"1.12 fold enrichment (6-mer frequency, TF over GST control)"
same,binding signal,SPIB,"1.19 fold enrichment (6-mer frequency, TF over GST control)"
same,binding signal,ELK3,"1.13 fold enrichment (6-mer frequency, TF over GST control)"
same,binding signal,FEV,"1.1 fold enrichment (6-mer frequency, TF over GST control)"
same,binding signal,ETV5,"1.17 fold enrichment (6-mer frequency, TF over GST control)"
same,binding signal,HSF1,"1.5 fold enrichment (6-mer frequency, TF over GST control)"
same,binding signal,SPIC,"1.09 fold enrichment (6-mer frequency, TF over GST control)"
same,binding signal,ELF4,"1.13 fold enrichment (6-mer frequency, TF over GST control)"
same,binding signal,ELK4,"1.08 fold enrichment (6-mer frequency, TF over GST control)"
same,binding signal,ETV2,"1.24 fold enrichment (6-mer frequency, TF over GST control)"
same,binding signal,ELF3,"1.13 fold enrichment (6-mer frequency, TF over GST control)"
same,binding signal,CRX,"1.97 fold enrichment (6-mer frequency, TF over GST control)"
same,binding signal,ETV1,"1.12 fold enrichment (6-mer frequency, TF over GST control)"
